tim23-1 inh: tim23-1 yeast growth inhibition. 1.3% of 330,000 active. S. cerevisiae tim23-1 growth, BacTiter-Glo luminescence, 24 h. inhibition, % at 20 µM;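 active = growth inhibition of the mutant yeast at or above 50%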;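 also: temperature-sensitive mutant grown at 25 °C; plate controls were DMSO-treated mutant yeast for no effect and medium wells lacking yeast for full effect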
tim10-1 inh: inhibits growth of tim10-1 mutant yeast | S. cerevisiae tim10-1 ts strain growth, BacTiter-Glo, 24 h | inhibition, % at 20 µM | 2.2% of 330,000 active | AID 463190;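 active = inhibition of at least 40%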;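 also: mutant grown at 25 °C; 0% = DMSO wells with yeast and 100% = wells holding no yeast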
NLRP3 yeast inh: blocks the NALP3 inflammasome reconstituted in yeast; Yeast reconstituted NLRP3/ASC/caspase-1, beta-gal luminescence, 24 h; inhibition, % at 10 µM; 0.39% of 330,000 active; AID 2825;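 active = inhibition of 50% or more; inactive = inhibition below 50%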;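 also: plate controls were induced DMSO wells for no effect and uninduced yeast grown without galactose for full effect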
Yeast superoxide: lowers age-related superoxide in aged yeast cells. 0.18% of 330,000 active. superoxide response (% of plate mean), % at 10 µM. AID 2690. S. cerevisiae aged cells, superoxide DHE fluorescence; hits give low values;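 active = superoxide response under a set limit, about three screen SD below normal, cut at about 65% in these data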;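 also: yeast aged for seven days with compound at 30 °C before DHE staining; 100% = average MFI of all compound-treated wells on the plate with controls excluded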
TIM10 inh: inhibits growth of TIM10 yeast strain. S. cerevisiae TIM10 strain growth, BacTiter-Glo luminescence, 24 h. inhibition, % at 10 µM. 1.4% of 330,000 active. AID 463195;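 active = inhibition of 40% or more at the single tested concentration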;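 also: wild-type TIM10 isogenic control strain grown at permissive 25 °C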
tim10-1 conf: tim10-1 yeast growth inhibition, confirmed; S. cerevisiae tim10-1 ts strain growth, BacTiter-Glo, 24 h; AID 463213; shares compounds with tim10-1 inh; inhibition, % at 20 µM; 56% of 7,400 active;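 active = inhibition of yeast growth at or above a set limit in either of two repeat tests at 20 µM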;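 also: tim10-1 mutant grown at permissive 25 °C to find synthetic lethal compounds; 0% = DMSO yeast wells and 100% = medium wells without yeast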
An asterisk follows results filed as active; x = not tested or not shown. Most compounds without a hit are left out; they make up all but 3.8% or so of the library.

SMILES	tim23-1 inh	tim10-1 inh	NLRP3 yeast inh	Yeast superoxide	TIM10 inh	tim10-1 conf
O=C(CN1CCN(S(=O)(=O)c2ccc(Br)cc2)CC1)N/N=C/c1ccc(Br)s1	43.0	43.6*	14.7	95.6	24.0	36.0*
CN(C)N1C(N)=C(C#N)C(c2ccccc2)C2=C1CCCC2=O (stereo unspecified)	7.1	16.3	12.1	94.1	-5.7	x
S=C(NCc1ccccc1)NC1CCSc2ccccc21 (stereo unspecified)	28.0	22.8	24.0	98.7	21.6	x
COc1ccc(C(=O)C(CN2CCCC2)c2ccccc2)cc1 (stereo unspecified)	-25.7	44.9*	16.4	92.1	38.2	43.0*
Cc1nc2ccccc2c2oc(C(=O)N3CC(C)CC(C)C3)cc12 (stereo unspecified)	42.1	52.2*	5.1	94.8	4.9	-9.0
COc1cc(CCCN2C(N)=NC[C@@H]2Cc2ccccc2)cc(OC)c1OC	7.2	5.3	4.5	105.0	12.4	x
CCOC(=O)CCc1c(C)nc2c(c(C)nn2-c2ccccc2)c1C	6.5	-0.3	18.6	98.9	17.3	x
Cc1cc(O)c(C(=O)/C=C/c2ccccc2Br)c(=O)o1	34.9	45.6*	18.1	103.0	23.1	11.4
CCN(C(=O)CSc1nnc(CNc2cccc(OC)c2)n1C1CCCCC1)C1CCS(=O)(=O)C1 (stereo unspecified)	11.2	12.2	10.5	84.3	5.8	x
C[C@@H]1CC=C[C@H]2[C@H]1C(=O)N(Cc1ccccc1)[C@H]2c1ccc(-c2ccoc2)cc1F	49.8	41.2*	10.2	99.8	30.2	36.0*
Cc1ccc(C)c(N2CCN(C(=O)c3ccc4nc(-c5ccco5)c(-c5ccco5)nc4c3)CC2)c1	2.3	43.7*	6.5	106.4	4.6	37.0*
CC1=C(C#N)C(c2ccccc2)C2=C(N1)c1ccccc1C2=O (stereo unspecified)	14.9	15.8	10.7	102.5	27.3	x
O=C(NCCO)c1ccc2c3n(nc2c1)-c1ccccc1CO3	4.8	12.5	9.7	112.2	11.3	x
Cc1cc(C(F)(F)F)nc(CCNC(=O)C2CCC(=O)N(Cc3cccc(F)c3)C2)n1 (stereo unspecified)	-2.4	-17.0	10.7	97.5	-3.6	x
CC(=O)c1cccc(NC(=O)c2cc(Cl)sc2Cl)c1	25.4	42.5*	-9.2	82.4	23.1	19.8
Cc1ccc(-n2c(SCC(N)=O)nnc2-c2ccc(S(=O)(=O)N3CCCCC3)cc2)c(C)c1	0.3	18.3	2.4	98.2	14.7	x
CCOC(=O)c1nn(-c2ccccc2)c(=O)c2c(N)scc12	15.9	51.4*	1.3	111.2	24.8	26.1
COC(=O)/C=C/C(=O)Nc1cccc(C(F)(F)F)c1	40.8	47.4*	34.7	101.2	31.6	50.9*
Cc1c(C(=O)C(=O)N2CCCc3ccccc32)c2ccccc2n1C	28.7	42.9*	-2.1	121.4	15.8	23.5
COC(=O)CN1C(=O)N/C(=C/c2ccc(OC)cc2)C1=O	3.2	3.7	-9.5	97.4	0.1	x
COC(CN(C(=O)CCl)C(C(=O)NC1CCCCC1)c1ccccc1C)OC (stereo unspecified)	36.2	43.3*	10.0	100.5	39.0	32.1*
Cn1nnnc1Sc1ncnc2scc(-c3cccs3)c12	22.5	11.4	37.5	125.1	6.1	x
Cc1ccc(-c2csc(NC(=O)CN3CC(C)OC(C)C3)n2)cc1 (stereo unspecified)	41.3	40.0*	23.9	104.5	26.2	34.2*
COc1ccccc1N1CCN(C(=O)Nc2ccc(F)c(Cl)c2)CC1	29.5	35.6	17.2	89.2	28.7	x
CCCC(=O)Nc1ccc(NC(=O)C23CC4CC(CC(C4)C2)C3)cn1	40.5	44.2*	15.5	88.4	30.0	32.6*
SMILES	tim23-1 inh	tim10-1 inh	NLRP3 yeast inh	Yeast superoxide	TIM10 inh	tim10-1 conf
CCOC(=O)N1CCN(C2=C(NS(=O)(=O)c3ccccc3)C(=O)c3ccccc3C2=O)CC1	34.3	54.6*	15.3	155.3	24.8	15.2
CCCCc1ccc(NC(=S)NCCc2ccc(S(N)(=O)=O)cc2)cc1	5.1	13.5	18.1	100.6	16.9	x
CCC(=O)N1c2ccc(S(=O)(=O)CCC(=O)N3CCn4c3nc3ccccc34)cc2CC1C (stereo unspecified)	6.2	44.7*	-14.5	101.8	16.7	29.2
COc1ccc(NC(=O)COC(=O)Cc2c(F)cccc2Cl)cc1	18.2	43.5*	14.4	98.5	4.4	24.2
Cc1ccc(OCCN2CCN(c3ncnc4sc(C)c(C)c34)CC2)cc1	35.7	47.1*	12.8	76.7	33.3	30.9
O=C(NC(=S)Nc1ccc(Cl)cn1)C12CC3CC(CC(C3)C1)C2	24.0	40.4*	-9.7	96.9	30.6	13.8
COc1cc(OC)c2c(=O)cc(-c3ccccc3)oc2c1	8.9	9.9	33.1	87.5	-17.3	x
COc1ccccc1CNC(=O)CCS(=O)(=O)c1cccc2nonc12	-1.7	17.3	3.2	96.6	-1.0	x
O=C(Cc1ccc(Cl)cc1)Nc1cccc(S(=O)(=O)N2CCCCC2)c1	10.6	7.4	15.7	95.0	-4.1	x
O=C(COC(=O)c1ccco1)Nc1cccc(S(=O)(=O)N2CCCCC2)c1	3.5	7.8	8.6	97.5	4.3	x
CC1CCc2[nH]c3ccc(C(=O)O)cc3c2C1 (stereo unspecified)	4.9	8.3	15.3	99.4	1.9	x
COC(=O)[C@]1(C)N[C@H](CN(C)S(=O)(=O)c2ccc(C)cc2)[C@@H]2C(=O)N(Cc3ccccc3)C(=O)[C@@H]21	-0.6	9.0	1.7	93.5	14.8	x
O=C(CN1CCN(c2ccccn2)CC1)NC1CCCC1	19.0	8.5	-2.0	95.3	0.7	x
O=C(CSc1nnnn1C1CC1)N1CCN(c2ccccc2F)CC1	-1.0	-12.0	4.7	83.0	-0.1	x
Cc1ccc(Nc2c(-c3ccco3)nc3nc(C)cc(C)n23)cc1	10.0	41.1*	16.9	113.2	16.6	13.8
CSc1cccc(NS(=O)(=O)c2cc(Br)cnc2N)c1	-6.7	17.3	13.7	123.8	21.6	x
COc1ccc(Br)cc1C(=O)Nc1cccc(NC(=O)c2ccco2)c1	49.1	42.2*	4.7	103.2	13.7	30.8*
O=C(O)CCn1c(=O)c2ccccc2c2ccccc2c1=O	7.4	-4.8	-2.4	99.1	-3.0	x
CCCCCCCCNC(=O)/C(C#N)=C/c1ccc(SC)cc1	44.2	50.2*	19.0	119.7	28.8	37.7*
O=C(CCCCl)NC(=S)Nc1ccc(N2CCOCC2)cc1	17.1	21.2	7.9	90.0	12.9	x
Cc1cccc2sc(NC(=O)C3c4ccccc4Oc4ccccc43)nc12	35.7	41.1*	-1.4	97.1	33.0	32.5*
Cc1ccc2nc(SCC(=O)Nc3cc(C(C)(C)C)nn3-c3ccccc3)[nH]c2c1	21.5	44.3*	-8.2	88.8	23.7	24.6
CCOc1ccccc1OCCCC(=O)N1CCN(S(=O)(=O)c2ccc(C)cc2)CC1	22.7	41.3*	10.6	85.9	11.1	16.5
COc1ccccc1-c1cc(-c2cc(Cl)ccc2O)n[nH]1	17.0	20.5	-12.3	75.7	11.3	x
CN1CCN(c2ccccc2NC(=O)c2ccc(-c3ccc(Cl)c(Cl)c3)o2)CC1	23.7	54.9*	30.4	115.1	38.3	37.5*
